Records with an inconclusive call do not appear. The source made the active and inactive calls. The call rests on the fitted dose curve; in most records, active means well fitted inhibition curve with a large enough effect; inconclusive means small, poorly fitted or top-dose-only effect; inactive means flat fitted curve, though single readings scatter.
Legend:
Test in all cases: qHTS profiling for inhibitors of Plasmodium falciparum proliferation (AID 504749); further: nearly all actives have a fitted effect of over 60% in size
Settings in all cases: P. falciparum in erythrocytes, SYBR Green DNA, 72 h; series mostly up to 28.7 µM
CP238 = test system: CP238
In short: (§1)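 Each compound contacts P. falciparum-infected red blood cells for 72 h at 37 C; lysis buffer (Tris, EDTA, saponin, Triton X, SYBR Green I) is added and fluorescence measured next morning; values normalized to controls.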

CP247 = test system: CP247
In short: as §1

CP250 = test system: CP250
In short: as §1

CP252 = test system: CP252
In short: as §1

CP256 = test system: CP256
In short: as §1

CP260 = test system: CP260
In short: as §1

CP262 = test system: CP262
In short: as §1

CP265 = test system: CP265
In short: as §1

CP266 = test system: CP266
In short: as §1

CP268 = test system: CP268
In short: as §1

CP269 = test system: CP269
In short: as §1

CP286 = test system: CP286
In short: as §1

CP291 = test system: CP291
In short: as §1

CP297 = test system: CP297
In short: as §1

CP305 = test system: CP305
In short: as §1

CP315 = test system: CP315
In short: as §1

CP325 = test system: CP325
In short: as §1

CP329 = test system: CP329
In short: as §1

CP335 = test system: CP335
In short: as §1

DFO2036 = test system: DFO2036
In short: as §1

Measured: Potency
Potency means the concentration at half of the fitted maximal effect.

COP(=S)(OC)Oc1ccc(Sc2ccc(OP(=S)(OC)OC)cc2)cc1
inactive: all assays above

NC(=O)OCCCc1ccccc1
inactive: all assays above

C[C@]12Cc3nonc3C[C@@H]1CC[C@@H]1[C@@H]2CC[C@@]2(C)[C@H]1CC[C@]2(C)O
not listed: CP335
inactive: all other assays above

Cc1ncc2n1-c1ccc(Cl)cc1C(c1ccccc1F)=NC2
inactive: all assays above

COP(=O)(OC)OC=C(Cl)Cl
inactive: all assays above

CC(C)[N+](C)(CCC(C(N)=O)(c1ccccc1)c1ccccc1)C(C)C
inactive: all assays above

CCC1(CC)C(=O)NC(=O)NC1=O
inactive: all assays above

N#Cc1nn(-c2c(Cl)cc(C(F)(F)F)cc2Cl)c(N)c1S(=O)C(F)(F)F (stereo not drawn)
active: CP250 11.2 µM | CP260 8.91 µM | CP262 10.7 µM | CP268 6.01 µM | CP269 15.1 µM | CP286 5.01 µM | CP291 6.75 µM | CP297 10.7 µM | CP305 7.57 µM | CP329 7.57 µM | CP335 13.5 µM

CC(C)(O)C(Cl)(Cl)Cl
active: CP238 10 µM | CP247 10 µM | CP250 12.6 µM | CP256 10 µM | CP260 3.55 µM | CP265 2.51 µM | CP268 6.01 µM | CP269 4.26 µM | CP286 5.62 µM | CP291 15.1 µM | CP305 6.01 µM | CP325 12 µM | CP335 2.39 µM | DFO2036 3.55 µM
inactive: CP262

CN1CCc2cc(Cl)c(O)cc2[C@H]2c3ccccc3CC[C@@H]21
inactive: CP262 | CP315 | CP325
active: CP286 11.2 µM | CP335 8.49 µM

c1cc2c(c(N3CCNCC3)c1)OCCO2
not listed: CP266 | CP297
inactive: all other assays above

Clc1ccc(CO/N=C(\Cn2ccnc2)c2ccc(Cl)cc2Cl)c(Cl)c1
active: CP238 5.01 µM | CP247 4.47 µM | CP250 7.08 µM | CP252 6.31 µM | CP260 7.08 µM | CP262 15.1 µM | CP265 4.47 µM | CP269 13.5 µM | CP286 5.62 µM | CP291 12 µM | CP297 4.78 µM | CP305 13.5 µM | CP325 13.5 µM | CP335 6.01 µM | DFO2036 3.98 µM

O=C1NCN(c2ccccc2)C12CCN(CCCOc1ccc(F)cc1)CC2
active: CP286 12.6 µM | CP297 12 µM
inactive: CP252 | CP256 | CP262 | CP315 | CP329

Oc1ccc2[nH]cc(CCCCN3CC=C(c4ccccc4)CC3)c2c1
active: CP247 7.08 µM | CP297 15.1 µM | CP315 16.9 µM | DFO2036 10 µM

CCCCCCCCC(=O)NCc1ccc(O)c(OC)c1
not listed: CP266
inactive: all other assays above
